CBFb-RUNX1 inh: CBF-beta/RUNX1 interaction disruption; AlphaScreen CBFb-His/RUNX1-biotin binding, biochemical; Potency, µM (highest dose often 59.8 µM), for inactives: at the highest dose activity, negative = inhibition, hits mostly inhibitors; 230,000 tested, under 10 active; further: % of control where 0% means no effect
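CBFb-His/RUNX1-biotin, 30 nM each, preincubated 20 min RT; compound 15 min RT; Ni + streptavidin beads 50 ng each, 90 min RT; AlphaScreen read.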
Gal4-VP16 FLuc: counter-screen for ROR gamma inhibitors: Gal4-VP16 reporter; Drosophila S2 Gal4-VP16 UAS-luciferase, luminescence, 20 h; Potency, µM (series often up to 53.6 µM), for the others: at the top dose activity, negative = inhibition, most hits filed as inhibitors; actives 3.5% (n = 310,000); AID 2546;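 further: Gal4-VP16 expression switched on by copper sulfate through the metallothionein promoter; potency means the concentration at half of the fitted maximal effect; on the % scale 0 is the no-effect control and ±100 the full control effect; nearly all actives have a fitted effect of over 50% in size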
RORgamma inh: blocks mouse ROR gamma transcriptional activity. P51450. actives 5.4% (n = 310,000). Drosophila S2 Gal4-RORgamma UAS-luciferase reporter, 20 h. Potency, µM (doses to about 53.6 µM), without a hit: at the top dose activity change, negative = inhibition, usual class: inhibitors; further: potency means the concentration at half of the fitted maximal effect; on the % scale 0 is the no-effect control and ±100 the full control effect; nearly all actives have a fitted effect of over 60% in size
Target sequence (P51450 whole entry, looked up, the tested form may be a part): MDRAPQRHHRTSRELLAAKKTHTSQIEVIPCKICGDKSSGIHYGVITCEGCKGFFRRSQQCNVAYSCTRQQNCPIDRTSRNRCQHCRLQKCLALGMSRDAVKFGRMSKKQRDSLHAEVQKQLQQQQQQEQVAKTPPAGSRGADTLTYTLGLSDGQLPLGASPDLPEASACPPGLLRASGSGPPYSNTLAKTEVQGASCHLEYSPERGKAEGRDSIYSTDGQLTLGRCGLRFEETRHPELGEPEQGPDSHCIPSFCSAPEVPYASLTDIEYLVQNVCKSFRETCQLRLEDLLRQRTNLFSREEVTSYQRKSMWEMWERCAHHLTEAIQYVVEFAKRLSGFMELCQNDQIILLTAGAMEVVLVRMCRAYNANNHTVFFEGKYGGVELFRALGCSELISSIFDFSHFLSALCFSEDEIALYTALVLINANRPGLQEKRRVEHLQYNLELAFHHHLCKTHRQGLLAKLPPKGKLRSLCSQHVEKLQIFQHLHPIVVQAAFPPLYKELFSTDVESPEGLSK
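Luminescence from a UAS-regulated Photinus luciferase reporter in stably transfected Drosophila Schneider cells is measured; decreased signal marks ROR gamma inhibition. Fusion expression is induced by 700 uM copper sulfate for 20 hr.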
Six1-Eya2 blk: blocks human Six1 binding to Eya2; Q15475+O00167; AlphaScreen GST-Six1/His-Eya2 binding, biochemical; stronger effect = lower value; activity change, % (no concentration beside the values); actives 0.56% (n = 360,000); AID 651725; in the data active means activity change below about -65%; inconclusive means mostly about -30% to -63%; further: on the % scale 0 is the no-effect control and ±100 the full control effect
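Compounds are tested against tagged Six1 and Eya2 proteins bridged by glutathione donor and nickel acceptor beads; after a one-hour incubation at 37 °C without light, AlphaScreen emission is recorded.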
CtBP-E1A inh: inhibitors of CtBP/E1A interaction; AlphaScreen GST-E1A/His-CtBP binding, 1536-well; stronger effect = lower value; activity change, % (test concentration not listed); actives 0.49% (n = 340,000); in the data active means activity change below about -65%; inconclusive means mostly about -30% to -63%; further: on the % scale 0 is the no-effect control and ±100 the full control effect
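AlphaScreen with 125 nM GST-E1A and 125 nM His-CtBP (5X stocks) in Tris pH 8.0, 300 mM NaCl, BSA, Tween 20, TCEP. Compounds preincubated 2 h at 37 deg C, then glutathione donor/nickel acceptor beads added for 1 h at 37 deg C in dark.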
MBNL1 CUG block: MBNL1-poly(CUG) RNA binding inhibition | TR-FRET MBNL1-His/biotin-(CUG)12 binding, 665/545 ratio | Potency, µM (series often up to 57.5 µM), without a hit: at the top dose activity change, negative = inhibition, most hits filed as inhibitors | actives 0.036% (n = 280,000) | AID 2675 | Q9NR56; active means well fitted inhibition curve with a large enough effect in the signal ratio, with a control signal flat, not every such curve was filed as active; inconclusive means small, poorly fitted or top-dose-only effect, or effect the other way, or a change in a side signal; inactive means no such curve, though single readings can be large or run the other way; the % refers to the signal ratio; further: potency means the concentration at half of the fitted maximal effect; on the % scale 0 is the no-effect control and ±100 the full control effect
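His-tagged MBNL1 binding to biotinylated (CUG)12 RNA was measured by TR-FRET using terbium anti-His antibody (0.055 ng/ul final) and streptavidin-XL665 (5 nM final). Compounds were titrated 92 nM to 58 uM; 60 min at room temperature.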
* marks the source's active call; other numbers are inactive results; u = inconclusive; x = no result given; [ ] = remark or other dose. Only some compounds are listed: those with a hit (about 5.5% of all), similar ones and a draw of the others. Unless noted, the call rests on the fitted dose curve; in most records, active means well fitted curve in the direction sought with a large enough effect; inconclusive means small, poorly fitted or top-dose-only effect, or another doubt; inactive means no such curve, though single readings can be large; an effect the other way counts as inactive or inconclusive.

SMILES | CBFb-RUNX1 inh | Gal4-VP16 FLuc | RORgamma inh | Six1-Eya2 blk | CtBP-E1A inh | MBNL1 CUG block
CCOC1=C2[C@@H](CN(S(=O)(=O)c3ccc(C)cc3)[C@H]2c2cccc3ccccc23)[C@H]2C(=O)N(CC)C(=O)[C@H]2C1 | x | x | x | -9.5 | -4.9 | x
CCN(CC(=O)Nc1ccc(NC(C)=O)cc1)C(=O)c1c(C)nn(Cc2ccc(C)cc2)c1Cl | x | x | x | 3.4 | -0.1 | x
CCn1c(SCC(=O)Nc2ccc3c(c2)OCCO3)nnc1-c1cccnc1 | x | -18.1% | -8.8% | 6.3 | 3.6 | -0.4%
Cc1ccc(-c2ccc(/C=C3\C(=O)ON=C3c3ccccc3)o2)c([N+](=O)[O-])c1 | -16.6% | 15.8µM* | u | -2.6 | -2.0 | 15.4%
COc1cccc(/C=N/NC(=O)CC(=O)NCCc2ccccc2)c1OC | 0.1% | -6.7% | 24.6% | -5.1 | -7.0 | -2.7%
COc1cc(/C=C2/C(=N)N3C=CSC3=NC2=O)ccc1OCCCOc1c(C)cccc1C | -12.0% | u | 11.2µM* | -13.4 | u | -2.3%
COC(=O)c1ccc(C(=O)OC)c(NC(=O)CSc2cccc[n+]2[O-])c1 | -5.2% | 3.55µM* | 5.01µM* | -19.3 | -13.0 | 0.0%
COc1ccc(OCCCC(=O)N2CCN(S(=O)(=O)c3cccc(F)c3)CC2)cc1 | x | x | x | -3.3 | -1.7 | x
COc1ccccc1NC(=S)N(Cc1ccccc1)Cc1ccccn1 | -5.4% | u | 11.2µM* | -0.3 | -9.1 | 8.1%
NC(=O)c1ccccc1-c1nc(-n2ccnc2)c2ccccc2n1 | x | -0.4% | 26.1% | x | x | x
Cc1cn([C@H]2C[C@H](O)[C@@H](CNC(=O)[C@H](N)Cc3cscn3)O2)c(=O)[nH]c1=O | x | x | x | -6.8 | 1.7 | x
NC(=S)N=Nc1c(O)[nH]c2c(Br)cc(Br)cc12 | 10.7% | 11.2µM* | 3.55µM* | -6.4 | 0.0 | 5.9%
COc1cccc(CC(=O)Nc2nc3ccccc3[nH]2)c1 | -4.2% | -27.5%[10 µM] | u | 8.9 | -4.0 | -4.8%
O=C(COc1ccc2ccccc2c1)Nc1ccccc1C(=O)O | x | 12.9% | 16.2% | -2.3 | x | -9.6%
CCCN1C(=S)c2ccccc2C1c1ccccc1 (stereo unspecified) | x | -1.5% | 10µM* | 57.4 | 45.0 | 3.7%
c1ccc(-c2nc3cc4ccccc4cc3[nH]2)nc1 | -17.5% | 3.16µM* | 2.82µM* | -23.5 | -10.7 | u
O=C1NC(=Nc2ccc(O)cc2)S/C1=C\C=C\c1ccco1 | u | u | 5.1% | -14.8 | -1.1 | x
CCc1nnc(N2C(=N)SCC2=O)s1 | 13.0% | 12.6µM* | 1.41µM* | 5.5 | 0.7 | -7.3%
COc1cccc(NC(=O)Nc2ccc(CC(=O)O)cc2)c1 | -2.4% | 20µM* | u | 5.1 | 19.4 | 1.5%
C/C(=N\Nc1cc(N2CCCCC2)nc(C)n1)c1ccc(Br)cc1 | x | 6.31µM* | u | -5.6 | -15.5 | 2.0%
CC(C)CC(=O)NC(=S)Nc1ccccn1 | 13.2% | 20µM* | -120.9% | 1.6 | 6.0 | -9.3%
CN(/N=C/c1ccco1)C1=NS(=O)(=O)c2ccccc21 | -2.7% | -11.8% | -2.7% | -18.6 | u | 0.4%
CC(C)C1Cc2[nH]c(=S)[nH]c(=O)c2C(c2ccc(F)cc2)O1 (stereo unspecified) | x | x | x | 3.8 | -0.6 | x
Fc1ccccc1NC(=S)Nc1ccc(Br)cc1 | 4.5% | u | 11.2µM* | 8.2 | -2.6 | -10.4%
CCCCS(=O)(=O)/C=C\C1C2C=CC(C2)C1S(=O)(=O)CCCC (stereo unspecified) | -1.1% | 0.8% | 3.5% | 6.4 | -1.5 | 8.0%
O=C(/C=C/c1ccccc1)CC(O)(c1ccccc1)C(F)(F)F (stereo unspecified) | -2.1% | u | u | 4.2 | -1.3 | 4.4%
N#Cc1ccc(Cl)cc1NC(=O)CN1C(=O)C(=O)N(CCC2=CCCCC2)C1=O | x | x | x | -3.3 | -9.3 | x
Cc1ccc(CNc2nc3cc(-c4ccccc4)sc3c(=O)n2C)c(C)c1 | x | x | x | 10.1 | -12.2 | x

Bioassay records: PubChem BioAssay, National Center for Advancing Translational Sciences (NCATS)
